# PubChem BioAssay (Tox21)
# A number with no mark means an inactive call. Active and inactive are the calls of the source. The call rests on the fitted dose curve; in most records, active means well fitted curve in the direction sought with a large enough effect in the repeat runs; inconclusive means weak or mixed curves; inactive means flat fitted curve, though single readings scatter.
# Assay: qHTS assay to test for compound auto fluorescence at 590 nm (red) in HepG2 cells (AID 720674)
# Conditions: HepG2 autofluorescence, red 540/590 nm, 1 h; series mostly up to 91.3 µM; fluorescence, relative to Rose Bengal: at the top concentration
# Description: U.S. Tox21 Program National Center for Advancing Translational Sciences [NCATS] NIH Chemical Genomics Center [NCGC] U.S. Environmental Protection Agency [EPA] National Institutes of Environmental Health Sciences [NIEHS] National Toxicology Program [NTP] U.S. Food and Drug Administration [FDA] Tox21 Assay Overview: Compound auto fluorescence often interferes with screening of the compound library against various biological targets and signaling pathways. Some of these compounds may have fluorophoric properties. Such properties may interfere with the assay outputs resulting in false positives and/or negatives. To decrease such complications and ensure the compound activities are relevant in terms of biological response, the Tox21 10K compound library was screened for auto fluorescence. From the fluorophores used as reporter signals in our screening assays, the auto fluorescence equivalencies of compounds against three fluorophores have been evaluated: Triamterene, Fluorescein and Rose Bengal sodium for blue, green and red fluorescence, respectively. The fluorescence intensities were measured using Excitation/Emission wavelengths at 405/460nm, 485/535nm and 540/590nm for blue, green and red labels, respectively. This assay includes the red fluorescence data.
# Tox21 Assay Protocol Summary: 2,000 HepG2 cells in 5 uL of culture medium (MEM containing 10% FBS) per well were dispensed into black wall/clear bottom 1536-well plates using a Multidrop Combi Dispenser (ThermoFisher Scientific, Waltham, MA). The assay plates were incubated overnight at 37 C to allow cell attachment to the well bottom, followed by the transfer of 23 nL compound or DMSO vehicle by a pintool work station (Kalypsys , San Diego, CA). After the assay plates were incubated for 1 hr at 37 C and 5% CO2, fluorescence intensities in the assay plates were measured by an Envision (PerkinElmer, Shelton, CT) plate reader using three labels for measuring blue, green and red fluorescence at […] 460, 535 and 590 nm respectively.
# On the % scale 0 is the no-effect control and ±100 the full control effect.
SMILES,"fluorescence, relative to Rose Bengal",outcome
CCCn1cc[n+](C)c1C,-0.0202% [at 95.7 µM],–
COc1cc(C)nc(-n2nc(C)cc2OC)n1,-0.559% [at 18.6 µM],–
CN(C)[C@@H]1C(=O)C(C(=O)NCN2CCCC2)=C(O)[C@@]2(O)C(=O)C3=C(O)c4c(O)cccc4[C@@](C)(O)C3C[C@@H]12 (stereo not given in full),–,inactive
Cc1ccccc1N=C(N)N=C(N)N,-0.172%,–
CC(C)(C)OC(=O)c1cccc(N)c1,0.0568% [at 95.7 µM],–
CC[N+](C)(CC)CCOC(=O)C1c2ccccc2Oc2ccccc21,-0.328% [at 46 µM],–
COc1c(N2CCNC(C)C2)c(F)cc2c(=O)c(C(=O)O)cn(C3CC3)c12 (stereo not given),0.334% [at 46 µM],–
CC(C)NNC(=O)c1ccncc1,-0.808% [at 46 µM],–
CN1[C@@H]2CC[C@H]1CC(OC(=O)C(O)c1ccccc1)C2 (stereo not given in full),–,inactive
O=C(O)CNC(=O)c1ccc(CO)o1,-0.0432%,–
O=C1CCCCCCCCCCCCCCO1,0.0549%,–
CCCCOC(=O)CCC(C)=O,-0.121%,–
CCOC(=O)c1ccccc1,0.0116%,–
O=Cc1cccc(Br)c1,0.319% [at 95.7 µM],–
Cc1nc2ccc(CN(C)c3ccc(C(=O)N[C@@H](CCC(=O)O)C(=O)O)s3)cc2c(=O)[nH]1,–,inactive
CC12CCC(C(=O)C1=O)C2(C)C (stereo not given),-0.174% [at 95.7 µM],–
CCCCCC(=O)OCCc1ccccc1,-0.136%,–
c1ccc(CCc2ccccc2)cc1,-0.112%,–
COc1cc(C(=O)NCc2ccc(OCCN(C)C)cc2)cc(OC)c1OC,1.14% [at 18.6 µM],–
CC(C)(C#N)Nc1nc(Cl)nc(NC2CC2)n1,0.0321%,–

SMILES,"fluorescence, relative to Rose Bengal",outcome
CCCCCC(C)N (stereo not given),0.198% [at 46 µM],–
CC(=O)c1cnccn1,-0.224% [at 95.7 µM],–
CCC(C)(CN(C)C)OC(=O)c1ccccc1 (stereo not given),-0.657% [at 18.6 µM],–
O=CN(CCO)CCO,0.146%,–
CC(C)(C)C(=O)c1ccccc1,0.0546%,–
CNC(=O)Nc1ccc(Cl)c(Cl)c1,-0.0533%,–
COCCOC[C@H](CC1(C(=O)NC2CCC(C(=O)O)CC2)CCCC1)C(=O)Oc1ccc2c(c1)CCC2 (stereo not given in full),-0.241%,–
CCCCCCCCCC[N+](C)(C)[O-],-0.111%,–
O=C(CO)[C@@H](O)[C@H](O)[C@H](O)CO,–,inactive
CCOC(=O)C1=NOC(c2ccccc2)(c2ccccc2)C1,-0.83%,–
Cc1cccc(C)c1NC(=O)CC12CCCN1CCC2,0.133% [at 46 µM],–
CC(C)[C@H]1CC[C@@H](C)CC1=O,0.0353%,–
Cc1ccc(-c2ncc(Cl)cc2-c2ccc(S(C)(=O)=O)cc2)cn1,-0.157% [at 46 µM],–
CC(=O)OCC(=O)[C@@]1(O)[C@H](C)C[C@H]2[C@@H]3CCC4=CC(=O)C=C[C@]4(C)[C@@]3(F)[C@@H](O)C[C@@]21C,–,inactive
CCOC(=O)c1cnc2c(cnn2CC)c1NN=C(C)C,0.101% [at 46 µM],–
CCNS(=O)(=O)c1ccc(C)cc1,0.0163% [at 95.7 µM],–
C1CCC2=NCCCN2CC1,0.132%,–
CCC(C)(CCCC(C)C)OC(C)=O (stereo not given),0.0275%,–
CC(CO)(CO)[N+](=O)[O-],0.105%,–
CCN[C@H]1C[C@H](C)S(=O)(=O)c2sc(S(N)(=O)=O)cc21,0.538% [at 46 µM],–
